# About 83,000 compounds went through this panel and 20% of them were active in at least one assay; those are over-represented in the sample as a whole.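 Interpretation: 100, growth as untreated; towards 0, rising growth inhibition; 0, no net growth; 0 to -100, cell death. Compounds scoring below 10 were considered active.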 Activity calls are given as the source filed them.
# System: HCC-2998 colon
# Test: NCI-60 one-dose screen, 48 h (100 = growth as untreated, 0 = no growth, -100 = all killed)
# Conditions: 10 µM unless noted
# Protocol: Growth inhibition of the HCC-2998 human tumor cell line is measured as a screen for anti-cancer activity. Cells are grown in 96 well plates and exposed to the test compound for 48 hours. Compounds are tested at a single concentration, which is 10^-5 M for most compounds. The reported endpoint is percent growth (GI% or GIPRCNT), where numbers from 0 - 100% represent growth inhibition, and numbers from -100% - 0 represent cell death. For example, a value of 40 represents 60% growth inhibition. A value of 0 means no net growth occurred over the course of the experiment. A value of -40 indicates 40% of cells at the beginning of the experiment died by the end of the experiment. A value of -100 means all cells are dead at the end of the experiment.
# NCI-60 Human Tumor Cell Lines Screen was performed using the standard one-dose NCI protocol, which is described in more detail at https://dtp.cancer.gov/discovery_development/nci-60/default.htm.
# Compounds with GIPRCNT values below 10 were considered active. Activity score was based on GIPRCNT using the following formula: […]
# Score is 0 for GIPRCNT values of 100 or above, 50 for GIPRCNT values of 0, and 100 for GIPRCNT values of -100.
row,SMILES,growth
1,O=C(/C=C/c1cccc([N+](=O)[O-])c1)c1ccc(Nc2nc(Nc3ccc(F)cc3)nc(Nc3ccc(Cl)cc3)n2)cc1,103% (inactive)
2,COc1ccc(S(=O)(=O)Oc2ccc(-c3sc4cc(OS(=O)(=O)c5ccc(OC)cc5)ccc4c3C(=O)c3ccc(OCCN4CCCCC4)cc3)cc2)cc1,105% (inactive)
3,CCOC(=O)CCC(=O)P(=O)(O)O,99.8% (inactive)
4,COC(=O)[C@@H](Cc1c[nH]c2ccccc12)NC[C@@H](O)CN1C(=O)/C(=C\c2cc(OC)c(OC)c(OC)c2)c2ccccc21,75.2% (inactive)
5,CO[C@]12C=C/C(=C(/C(=O)OCc3cccnc3)C(=O)CCCCCCCC[C@]3(OC)C=C/C(=C(/C(=O)OCc4cccnc4)C(=O)CCCCCCCC1)O3)O2,-90.6% (active)
6,c1ccc(Cn2cc3c(c2)-c2nc(Nc4ccccc4)ncc2CC3)cc1,99.9% [100 µM] (inactive)
7,Cc1cc([N+](=O)[O-])ccc1NC(=O)c1ccc2c(c1)nc(-c1ccccc1)n2C1CCCCC1,88.3% (inactive)
8,CCN1CCN(c2nc(NNC(=O)c3ccc(OC)cc3)nc(N3CCN(C(c4ccccc4)c4ccccc4)CC3)n2)CC1,21.3% (inactive)
9,c1ccc2c(-c3cnn4cc(-c5ccc(N6CCNCC6)cc5)cnc34)ccnc2c1,-63.8% (active)
10,COC(=O)[C@@H](Cc1c[nH]c2ccccc12)NC(=O)[C@H](Cc1ccccc1)NCc1ccncc1,112% (inactive)
11,CCCCCCCCOC(=O)c1c(C)[nH]c(/C=C2\N=C(c3ccc[nH]3)C=C2OC)c1C,-26.4% (active)
12,Cc1ccc(C23CCC(=O)N2CCc2cncn23)cc1 (stereo not given),107% (inactive)
13,O=C1/C(=C/c2ccccc2)COc2ccc(O)cc21,101% (inactive)
14,CO[C@H]1/C=C/O[C@@]2(C)Oc3c(C)c(O)c4c(O)c(c5c(nc6cc(C)ccn65)c4c3C2=O)NC(=O)/C(C)=C\C=C\[C@H](C)[C@H](O)[C@@H](C)C(O)[C@@H](C)[C@H](OC(C)=O)[C@@H]1C (stereo not given in full),106% (inactive)
15,O=[N+]([O-])c1ccc(Oc2cccc3c(Oc4ccc([N+](=O)[O-])cc4[N+](=O)[O-])cccc23)c([N+](=O)[O-])c1,110% (inactive)
16,CCCCCCCCNc1ncnc2c1ncn2Cc1nnc2c3ccccc3c(Cl)nn12,76.3% (inactive)
17,COC(=O)c1cc(-c2ccc(OC)c(OC)c2)[nH]c1N/N=C/c1c(Cl)cccc1Cl,53.2% (inactive)
18,O=c1c(/C=C/c2c(O)ccc3ccccc23)nnc2sc(-c3cccc([N+](=O)[O-])c3)nn12,60.9% (inactive)
19,O=C1NCCS(=O)(=O)/C1=C\C=C\c1cccc(C(F)(F)F)c1,19.6% (inactive)
20,CCN(CC)CCCC(Nc1c2ccc(Cl)cc2nc2ccc(OC)cc12)c1ccncc1 (stereo not given),71% (inactive)

row,SMILES,growth
1,COC(=O)c1c(C)nc(C)c2c1C(=O)C(Br)=C(NCCN1CCOCC1)C2=O,101% (inactive)
2,CCOC(=O)C1=C(c2ccccc2)N=C2SC=C(c3cccc([N+](=O)[O-])c3)N2C1c1ccc(O)cc1 (stereo not given),101% (inactive)
3,COc1cc2c(c(OC)c1OC)CCC(c1cccc(NC(=O)c3cccc(Cl)c3)c1)O2 (stereo not given),100% (inactive)
4,O=C1C=CC2(O)OC(c3ccccc3)CC(=O)C2=C1O (stereo not given),101% (inactive)
5,O=C1CC2C=CCN2C=C1NC(=O)c1ccccc1 (stereo not given),101% (inactive)
6,CCCC[N+]1(C)CCN=C1Cc1ccccc1 (stereo not given),93.7% (inactive)
7,C#CC#CC#CC#CC#CC#CC#CC#CC[C@@H]1OC[C@H](COC(=O)O[C@@H](C(=O)O[C@H]2C[C@@]3(O)[C@@H](OC(=O)c4ccccc4)[C@@H]4[C@]5(OC(C)=O)CO[C@@H]5C[C@H](O)[C@@]4(C)C(=O)[C@H](OC(C)=O)C(=C2C)C3(C)C)[C@@H](NC(=O)c2ccccc2)c2ccccc2)O1,19.7% (inactive)
8,NC(=N\N=C/c1ccc(Cl)cc1Cl)/C(N)=N\N=C/c1ccc(Cl)cc1Cl,88.8% (inactive)
9,CC1OC(C(=O)N2CCN(CCO)CC2)CC1COC1CCCCC1 (stereo not given),109% [50 µM] (inactive)
10,CCN1CCN(c2cc(C(=O)Nc3cccc(Nc4ccc5c(OC)cccc5n4)c3)cc(C(F)(F)F)c2)CC1,-53.3% (active)
11,CC(C)(C)[C@H](OCc1cn([C@H]2C[C@@H](O)[C@@H](CO)O2)c(=O)[nH]c1=O)c1ccc(C#Cc2ccccc2)cc1[N+](=O)[O-],87.1% (inactive)
12,O=C(Nc1ncc(Cc2ccccc2)s1)c1ccc2c(c1)OCCO2,13.3% (inactive)
13,CCN(CC)CCCNc1cc(OC)cc2cccnc12,111% (inactive)
14,COc1ccc(C2=NN(C=O)C(c3ccc(Oc4nc5c(c(=O)n(C)c(=O)n5C)n4C)c(OC)c3)C2)cc1 (stereo not given),82.3% (inactive)
15,C=CCNc1nc(O)c(/C=C2\C=Nc3ncccc32)s1,44.6% (inactive)
16,COc1cc(/C=C/C(=O)c2ccc(-n3cc(CN4CCN(c5cc6c(cc5F)c(=O)c(C(=O)O)cn6C5CC5)CC4)nn3)cc2)cc(OC)c1OC,83.3% (inactive)
17,O=C(/C=C/c1ccco1)c1ccc(Nc2ccnc3cc(Cl)ccc23)cc1,60.7% (inactive)
18,Nc1n[nH]c2cccc(C#Cc3cccc(C(=O)Nc4ccc(Cl)c(C(F)(F)F)c4)c3)c12,49.4% (inactive)
19,N/C(=N\c1nc2ccccc2s1)NC(=O)Nc1ccccc1,62.7% (inactive)
20,Cn1ccnc1C(=O)/C=C/c1ccc(CC(=O)Nc2cc(F)c(F)c(F)c2)cc1,4.93% (active)

# — PubChem BioAssay (NCI)
